Results on 30 compounds are retold here after PubChem BioAssay (NCATS).

Inconclusive results are not listed. Where a call stands in place of a potency, no number is given. Values without a mark were called inactive. Active and inactive are the calls of the source. Calls come from the whole dose curve; as a rule, active = well fitted cell-killing curve with a large enough effect; inconclusive = small, poorly fitted or top-dose-only effect, or effect the other way; inactive = flat fitted curve, though single readings scatter.

This test deals with JEG-3. The test can be described thus: Primary qHTS to identify gynecologic anti-cancer compounds using libraries of approved drugs and bioactive compounds (AID 1345084). Note: nearly all actives have a fitted effect of over 55% in size. The note with it: Gynecologic cancer cell panel viability, ATPlite luminescence, 48 h; series mostly up to 57.5 µM. Put shortly: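 48 h compound exposure at 37 C, 5% CO2; five-point qHTS. ATPlite luminescence readout of cell ATP.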
(In general: qHTS replaces the single test concentration by a dilution series.)
For the compound `Nc1ccc(N)c([N+](=O)[O-])c1`, the Potency entry was “inactive”.
Consider `CC(C)n1cnc2c(Nc3cccc(Cl)c3)nc(NCCO)nc21`, for which the Potency entry is “inactive”.
In the case of `O=C(CC1NCCC[C@H]1O)Cn1cnc2cc(Br)c(Cl)cc2c1=O` (stereo not given in full), the Potency entry was “inactive”.
On the same count and under the same terms, the same measure for `Cc1c(C(=O)NCCCO)cnn1-c1nc(-c2cccc(C(F)(F)F)c2)cs1`: “inactive”; for `COc1cccc(NC[C@@H](O)Cn2c3ccc(Br)cc3c3cc(Br)ccc32)c1`: “inactive”.
With `C[C@@H](O[C@H]1OCCN(Cc2n[nH]nc2CN(C)C)[C@H]1c1ccc(F)cc1)c1cc(C(F)(F)F)cc(C(F)(F)F)c1`, the Potency entry is “inactive”.
On the same count and under the same terms, as for `CC[C@H](C)[C@H]1O[C@]2(CC[C@@H]1C)C[C@@H]1C[C@@H](C/C=C(\C)[C@@H](O[C@H]3C[C@H](OC)[C@@H](O[C@H]4C[C@H](OC)[C@@H](O)[C@H](C)O4)[C@H](C)O3)[C@@H](C)/C=C/C=C3\CO[C@@H]4[C@H](O)C(C)=C[C@@H](C(=O)O1)[C@]34O)O2`, the entry is “inactive”.
The same measure, in the same setting: the same measure for `CCC(=O)Nc1cccc(Oc2nc(Nc3ccc(N4CCN(C)CC4)cc3OC)ncc2Cl)c1`: “inactive”.
The same measure, in the same setting: as for `O=C(Nc1cccc(C(F)(F)F)c1)c1ccccc1NCc1ccncc1`, the entry is “inactive”; as for `COc1cc2nc(-c3cc(F)ccc3O)nc(N[C@@H]3CNC[C@H]3C(C)(C)O)c2cc1OC`, “inactive”.
In the case of `Cc1cc(CN)cc(C)c1NC(=O)c1ccc(-c2cc(Cl)ccc2Cl)o1`, the Potency result is “inactive”.
On the same count and under the same terms, as for `c1ccc(-c2cnc(Nc3ccc(OCCN4CCCC4)cc3)s2)cc1`, the entry is “inactive”; as for `C=C1C(=O)O[C@@H]2/C=C(/C)CC3C=C(C[C@H](OC(=O)/C(C)=C\C)[C@@H]12)C(=O)O3` (stereo not given in full), “inactive”.
With `CC1(C)SC2C(NC(=O)[C@H](NC(=O)N3CCNC3=O)c3ccccc3)C(=O)N2C1C(=O)O` (stereo not given in full), the Potency entry is “inactive”.
With `CC1(C)SC2C(NC(=O)[C@H](C(=O)O)c3ccsc3)C(=O)N2C1C(=O)O` (stereo not given in full), the Potency result is “inactive”.
Consider `COc1ccc(-c2nc(-c3cc(C(F)(F)F)cc(C(F)(F)F)c3)n(Cc3ccc(C(N)=O)cc3)c2-c2ccc(OC)cc2)cc1`, for which the Potency result is “inactive”.
On the same count and under the same terms, the same measure for `Fc1ccccc1CNCc1ccc(-c2ccnc3[nH]ccc23)cc1`: “inactive”; for `CCCCc1nc(C)c(CC(=S)N(C)C)c(=O)n1Cc1ccc(-c2ccccc2-c2nn[nH]n2)cc1`: “inactive”.
Same read-out and setting: as for `CO[C@@H]1[C@@H](O[C@H]2O[C@@H](C)[C@H](O[C@@H]3C[C@](C)(O)[C@H](O)[C@@H](C)O3)[C@@H](N(C)C)[C@@H]2O)[C@@H](CC=O)C[C@@H](C)[C@@H](O[C@H]2CC[C@H](N(C)C)[C@H](C)O2)/C=C/C=C/C[C@@H](C)OC(=O)C[C@H]1O`, the entry is “inactive”; as for `CNc1cc(OC)c(C(=O)N[C@@H]2CCN(Cc3ccccc3)[C@@H]2C)cc1Cl`, “inactive”; as for `CN([C@H]1c2cc(OCCCC(F)(F)F)ccc2OC(C)(C)[C@@H]1O)S(C)(=O)=O`, “inactive”.
As to `CCOC(=O)CCC(=O)O[C@H]1[C@H](O[C@@H]2[C@@H](C)[C@H](O[C@H]3C[C@@](C)(OC)[C@@H](O)[C@H](C)O3)[C@@H](C)C(=O)O[C@H](CC)[C@@](C)(O)[C@H](O)[C@@H](C)C(=O)[C@H](C)CC2(C)O)O[C@H](C)C[C@@H]1N(C)C` (stereo not given in full), the Potency entry is “inactive”.
Consider `COc1cc(-c2cc(-c3cccc(O)c3)cnc2N)cc(OC)c1OC`, for which the Potency result is “inactive”.
Turning to `C=C1C(=O)O[C@@H]2C[C@@H](C)[C@]34C[C@]5(C(=O)O[C@H]6CC(C)=C([C@H](C)CCCO)[C@H](OC(=O)C(C)CC)[C@H]65)[C@@H](C(C)=C3C[C@@H]12)[C@H]4OC(C)=O` (stereo not given in full), the Potency entry was “inactive”.
On the same count and under the same terms, the same measure for `C[C@H](NC(=O)C(C)(C)Oc1ccc(C(F)(F)F)cn1)[C@@H](Cc1ccc(Cl)cc1)c1cccc(C#N)c1`: “inactive”; for `CN(C)CC(=O)Nc1ccc2[nH]c(=O)c3ccccc3c2c1`: “inactive”.
Consider `CC(CCC1(O)OC2CC3C4CC=C5CC(O[C@@H]6O[C@H](CO)[C@@H](O[C@@H]7O[C@H](CO)[C@@H](O)[C@H](O)[C@H]7O)[C@H](O)[C@H]6O[C@@H]6O[C@@H](C)[C@H](O)[C@@H](O)[C@H]6O)CCC5(C)C4CCC3(C)C2C1C)CO[C@@H]1O[C@H](CO)[C@@H](O)[C@H](O)[C@H]1O` (stereo not given in full), for which the activity change, negative = cytotoxicity was -6.68% [at 11.6 µM].
With `C[C@@H](CN1CCC(n2c(=O)[nH]c3cc(Cl)ccc32)CC1)NC(=O)c1ccc2ccccc2c1`, the Potency entry is “inactive”.
As to `CC(C)c1ccc(NC(=O)C(c2ccccc2)N(C)C(=O)Cc2c[nH]c3ccccc23)cc1` (stereo not given), the Potency entry was “inactive”.
On the same count and under the same terms, the same measure for `CCCCC(=O)N(Cc1ccc(-c2ccccc2-c2nn[nH]n2)cc1)C(C(=O)O)C(C)C` (stereo not given): “inactive”.
